Test results as given in the supplement of paper PMC8371130.
Where a name gives a salt, the structure may show the parent alone.

system: HL-1; assay: relative cell viability (CellTiter-Glo) vs DMSO control (% of DMSO control); higher = more viable cells; details: oxygen condition: hypoxia 48 h (1% O2) + reoxygenation 24 h; 40 nM
Procedure, shortened: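 Cell viability was determined from CellTiter-Glo luminescence, expressed relative to vehicle-treated control cells. The cells were HL-1 mouse atrial cardiomyocytes, plated at 1000 cells per well in 384-well plates with compounds at 40, 200, 1000 or 5000 nM in 0.01% DMSO. One day after plating, they underwent 48 h of hypoxia (1% O2) in a hypoxic workstation followed by 24 h of reoxygenation in a normal incubator, or were kept in normoxia for an equal time.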

Row | SMILES | relative cell viability
1 | N.N.[Cl][Pt][Cl] [Cisplatin] | 91.6
2 | CCN(C)C(=O)Oc1cccc([C@H](C)N(C)C)c1 [Rivastigmine tartrate] | 105
3 | C[C@@H]1O[C@@H](O[C@H]2C[C@@H](O)[C@]3(CO)[C@H]4[C@H](O)C[C@]5(C)[C@@H](C6=CC(=O)OC6)CC[C@]5(O)[C@@H]4CC[C@]3(O)C2)[C@H](O)[C@H](O)[C@H]1O [Ouabain] | 101
4 | OC(c1ccccc1)(c1ccccc1)C1CCNCC1 [Azacyclonol] | 104
5 | CCC1(c2cccc(O)c2)CCCCN(C)C1 (configuration not stated) [Meptazinol HCl] | 97.8
6 | CNC(=O)Oc1ccc2c(c1)[C@]1(C)CCN(C)[C@@H]1N2C [Physostigmine Salicylate] | 89.5
7 | CN1[C@@H]2CC[C@H]1C[C@@H](OC(=O)[C@H](CO)c1ccccc1)C2 [Hyoscyamine] | 104
8 | C[C@]12CC[C@H](O)CC1=CC[C@@H]1[C@@H]2CC[C@]2(C)C(=O)CC[C@@H]12 [Dehydroepiandrosterone] | 102
9 | CC(=O)O[C@H]1C[C@@H]2CC[C@@H]3[C@H](CC[C@@]4(C)[C@H]3C[C@H]([N+]3(C)CCCCC3)[C@@H]4OC(C)=O)[C@@]2(C)C[C@@H]1[N+]1(C)CCCCC1 [Pancuronium] | 103
10 | CN(C)C(=O)Oc1ccc[n+](C)c1 [Pyridostigmine Bromide] | 98.7
11 | CN1c2ccccc2C(NCCCCCCC(=O)O)c2ccc(Cl)cc2S1(=O)=O (configuration not stated) [Tianeptine sodium] | 106
12 | CCCN1C[C@H](CSC)C[C@@H]2c3cccc4[nH]cc(c34)C[C@H]21 [Pergolide mesylate] | 103
13 | O=C(O)c1nn(Cc2ccc(Cl)cc2Cl)c2ccccc12 [Lonidamine] | 104
14 | C#C[C@]1(O)C=C[C@H]2[C@@H]3CCC4=CC(=O)CC[C@@H]4[C@H]3CC[C@@]21CC [Gestodene] | 102
15 | Cc1cccc([C@H](C)c2c[nH]cn2)c1C [Dexmedetomidine HCl] | 111
16 | C[N+](C)(C)CCCCCCCCCC[N+](C)(C)C [Decamethonium bromide] | 106
17 | O=P1(N(CCCl)CCCl)NCCCO1 (configuration not stated) [Cyclophosphamide monohydrate] | 100
18 | CN1C(=O)COc2c(C(=O)NC3CN4CCC3CC4)cc(Cl)cc21 (configuration not stated) [Azasetron HCl] | 98.7
19 | Cc1cccc(C)c1NC1=NCCCS1 [Xylazine HCl] | 99.5
20 | CC[C@@H](C(N)=O)N1CCCC1=O [Levetiracetam] | 113
21 | O=C(O[C@H]1C[N+]2(CCCOc3ccccc3)CCC1CC2)C(O)(c1cccs1)c1cccs1 [Aclidinium Bromide] | 104
22 | CC[N+]1(C)CCCC(OC(=O)C(O)(c2ccccc2)c2ccccc2)C1 (configuration not stated) [Pipenzolate Bromide] | 101
23 | C[C@]12C/C(=C/O)C(=O)C[C@@H]1CC[C@@H]1[C@@H]2CC[C@@]2(C)[C@H]1CC[C@]2(C)O [Oxymetholone] | 104
24 | O=c1[nH]c2ccccc2n1CCCN1CCC(n2c(=O)[nH]c3cc(Cl)ccc32)CC1 [Domperidone] | 104
25 | CC[C@@]1(O)C(=O)OCc2c1cc1n(c2=O)Cc2cc3ccccc3nc2-1 [Camptothecin] | 104
26 | Cc1cccc([C@H](C)c2c[nH]cn2)c1C [Dexmedetomidine] | 112
27 | COc1ccc(C(=O)N2CCCC2=O)cc1 [Aniracetam] | 106
